Bioassay records from PubChem BioAssay.
TSHR antag: human thyrotropin receptor antagonism | P16473 | TSHR-expressing cells, TSH-stimulated cAMP HTRF, 2 h; active compounds read low | activity change, negative = inhibition, % at 11.5 µM | 0.2% of 330,000 active;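 active means activity change below a set negative limit, meaning inhibition stronger than a set level, cut at about -70% in these data; inconclusive means activity change between two set negative limits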
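Freshly harvested TSHR cells receive pin-tooled compound, then EC80 TSH at 4nM final. After 2 hours at 37 deg C, antibody in lysis buffer and cAMP-d2 are added; 30 minutes at ambient temperature precede the HTRF read.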
ELG1 DNA repair: inhibitors of ELG1-dependent DNA repair in HEK293T cells; HEK293T ELG1-luciferase reporter, luminescence, 16 h; DNA damage induced by 5-fluorouridine; Potency, µM (series often up to 46.1 µM), without a hit: at the top dose activity change, negative = inhibition, hits mostly inhibitors; 2.3% of 330,000 active; AID 504467; further: potency means the concentration at half of the fitted maximal effect; nearly all actives have a fitted effect of over 55% in size
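Cells (2,000 per well) received 5-fluorouridine plus test compound or DMSO and were incubated 16 hr at 37 °C, 5% CO2. Luciferase activity was read by luminescence 30 min after ONE-Glo addition; signal suppression marked inhibition of damage-induced ELG1 function.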
Gal4-VP16 FLuc: Gal4-VP16 reporter inhibition counter-screen; Drosophila S2 Gal4-VP16 UAS-luciferase, luminescence, 20 h; Potency, µM (doses to about 53.6 µM), for the others: top-dose activity, negative = inhibition, hits mostly inhibitors; 3.5% of 310,000 active;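 further: Gal4-VP16 expression switched on by copper sulfate through the metallothionein promoter; potency means the concentration at half of the fitted maximal effect; nearly all actives have a fitted effect of over 50% in size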
B2AR arrestin: agonists driving beta-arrestin recruitment to human beta2-adrenergic receptor; Potency, µM (doses to about 46.1 µM), for inactives: at the highest dose activation, usual class: activators; 0.02% of 330,000 active; P07550; beta-arrestin recruitment to beta2AR, cell-based reporter;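 further: potency means the concentration at half of the fitted maximal effect; 0% = DMSO controls and full agonism = EC100 isoproterenol or metaproterenol; nearly all actives have a fitted effect of over 65% in size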
Target sequence (P07550 whole entry, looked up): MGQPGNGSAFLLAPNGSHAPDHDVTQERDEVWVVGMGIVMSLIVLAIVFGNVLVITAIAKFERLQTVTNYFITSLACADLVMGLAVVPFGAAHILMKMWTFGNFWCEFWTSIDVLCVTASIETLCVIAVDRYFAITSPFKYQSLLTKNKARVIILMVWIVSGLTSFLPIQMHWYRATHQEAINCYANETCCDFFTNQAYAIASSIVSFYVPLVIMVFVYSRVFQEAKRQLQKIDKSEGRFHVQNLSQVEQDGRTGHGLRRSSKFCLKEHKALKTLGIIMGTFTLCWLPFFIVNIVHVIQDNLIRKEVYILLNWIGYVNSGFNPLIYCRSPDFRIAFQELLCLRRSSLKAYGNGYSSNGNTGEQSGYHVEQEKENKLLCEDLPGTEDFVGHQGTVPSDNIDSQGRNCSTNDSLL
RORgamma inh: ROR gamma (mouse) transcription inhibition | P51450 | Drosophila S2 Gal4-RORgamma UAS-luciferase reporter, 20 h | Potency, µM (highest dose often 53.6 µM), inactives show top-dose activity change, negative = inhibition, usual class: inhibitors | 5.4% of 310,000 active; further: potency means the concentration at half of the fitted maximal effect; nearly all actives have a fitted effect of over 60% in size
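Read-out: Photinus luciferase luminescence; inhibitors lower reporter signal. Insect Schneider cells with Gal4-ROR gamma fusion under metallothionein promoter, UAS reporter; 700 uM final copper sulfate induction, 20 hr, ambient temperature.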
Starred values were filed as active, the others as inactive; ? = inconclusive; . = no result given; [ ] = remark or other dose. Compounds with a hit are over-represented: about 7.5% of the library has one in this group of screens. Unless noted, the call rests on the fitted dose curve; in most records, active means well fitted curve in the direction sought with a large enough effect; inconclusive means small, poorly fitted or top-dose-only effect, or another doubt; inactive means no such curve, though single readings can be large; an effect the other way counts as inactive or inconclusive. Unless noted, on the % scale 0 is the no-effect control and ±100 the full control effect.

SMILES	TSHR antag	ELG1 DNA repair	Gal4-VP16 FLuc	B2AR arrestin	RORgamma inh
Cc1ccccc1NC(=S)N(CCN(C)C)C(C)c1ccccn1 (stereo not given)	28	6%	5%	-1%	?
Cc1cccc(C)c1NC(=O)CC12CCCN1CCC2	.	.	-2%	.	3%
CC1=NN(C(=O)c2csc(C)c2C)C(O)(C(F)(F)F)C1 (stereo not given)	18	15%	4.5µM*	6%	5.6µM*
CC(=O)c1ccc(N2CCN(S(=O)(=O)c3ccc4c(c3)CC(C)N4C(=O)C3CC3)CC2)cc1 (stereo not given)	-9	?	11µM*	0%	-41%
O=C(O)CC1S/C(=N\N=C/c2ccccc2)N(c2ccc(O)cc2)C1=O (stereo not given)	5	5%	-3%	0%	3%
CCOC(=O)c1c(NC(=O)CN2CCOCC2)sc2c1CC(C)(C)OC2	9	8.2µM*	-4%	0%	9%[10 µM]
Cc1[nH]n(C(N)=S)c(=O)c1N=Nc1ccc([N+](=O)[O-])cc1Cl	-12	0%	3.5µM*	10%	0.71µM*
CCCCc1ccc(NC(=O)CSc2nnc(C)c(=O)n2N)cc1	11	9%	-4%	-1%	?
CCCCOC(=O)NS(=O)(=O)c1sc(CC(C)C)cc1-c1ccc(Cn2c(CC)nc3c(C)cc(C)nc32)cc1	-23	13µM*	.	-1%	.
CN(C)S(=O)(=O)N1CCC(Oc2cccc(C(=O)NC3CCCCCC3)c2)CC1	-32	16µM*	?	0%	42%
Cc1cc(NC(c2ccc(Cl)cc2)c2ccc3cccnc3c2O)no1 (stereo not given)	9	?	2µM*	1%	0.79µM*
CCCc1cc(=O)oc2cc(C)cc(OCC(=O)Nc3ccc(CN4CCOCC4)cc3)c12	-3	15µM*	-24%	0%	32%
Cc1cccc(C)c1NC(=S)N(Cc1ccccc1)Cc1cccs1	-4	?	-14%[10 µM]	0%	7.1µM*
O=C1c2ccc(Br)cc2C(=O)N1c1ccc(Cc2ccncc2)cc1	-31	-19%	14µM*	0%	?
CN1CCN(C(=O)c2cnn3c(C(F)(F)F)cc(-c4cccs4)nc23)CC1	-4	5.8µM*	2%	0%	15%
COc1ccc(Oc2ncc3nc(-c4ccc(OC)cc4)c(=O)n(C)c3n2)cc1	.	.	7%	.	11%
COc1ccc2c(c1)C(=O)[C@H](OC(=O)N[C@H]1CCCc3ccccc31)[C@@H](c1ccc(OC)c(Br)c1)O2	.	.	2%	.	-3%
C/C=C1\COC(C(=O)NCc2ccncc2)(C(F)(F)F)C=C1C=C1CCCCC1 (stereo not given)	.	.	?	.	16µM*
CCCCNC(=O)N1CCN(Cc2ccc(F)cc2)CC1	-23	7%	-13%	8%	41%
O=c1cnc2cnc(Oc3ccccc3)nc2n1C[C@H]1CCCO1	.	.	2%	.	?
CCc1ccc(S(=O)(=O)Nc2cc3c(cc2C)n(C)c(=O)n3C)cc1	-8	?	7.1µM*	0%	?
CCCN1C(=O)/C(=C/c2ccc(N3CCOCC3)cc2)NC1=S	-33	-22%	7.9µM*	0%	4µM*
CC(C)Cn1c(CNC(=O)c2ccccc2)nc2ccccc21	5	-16%	?	0%	16µM*
COc1ccc(/C=C2\SC(=O)N(CC(=O)Nc3ccc(O)cc3)C2=O)cc1OC	5	13%	-2%	-1%	-10%
CC(C)C[C@H](NC(=O)c1[nH]cnc1C(=O)N[C@@H](Cc1ccccc1)C(=O)OC(C)(C)C)C(=O)OC(C)(C)C	-18	?	11µM*	-1%	3.2µM*
SMILES	TSHR antag	ELG1 DNA repair	Gal4-VP16 FLuc	B2AR arrestin	RORgamma inh
CCOc1ccccc1-c1c2cc(O)c(=O)cc-2oc2cc(O)c(O)cc12	8	5%	18µM*	0%	?
Cc1nnc2n(-c3ccccc3)c(=O)c3c4c(sc3n12)COC(C(C)C)C4 (stereo not given)	0	-5%	-4%	0%	18%
COC(=O)N/N=C(\C)c1cccc(C(F)(F)F)c1	2	0%	-4%	0%	11%
COc1ccc(-c2nc(CN3CCN(C(=O)c4ccco4)CC3)c(C)o2)c(F)c1	1	19%	22%	-3%	11%
CCCCn1c(SCC(=O)NCc2ccco2)nc2ccccc2c1=O	-9	-4%	-1%	0%	?
Cc1cccn2cc(-c3ccccc3)nc12	-5	?	-26%	0%	11µM*
C=CCOC(=O)C(C(C)=O)C(NC(=O)OC)c1cccc(C)c1 (stereo not given)	.	.	3%[10 µM]	.	-7%[10 µM]
Cn1cnnc1SCC(=O)Nc1sc2c(c1C#N)CCCCC2	1	?	?	4%	?
Cc1oc(S(=O)(=O)N(C)C)cc1C(=O)Nc1ccc(Cl)cc1	-3	?	-6%	0%	0%
CCN(CC)c1ccc(/C=N/n2c(-c3ccccc3Br)n[nH]c2=S)cc1	-2	?	-4%	-1%	1µM*
Cc1ccc(O)c2ncccc12	.	.	8.9µM*	.	5µM*
Cc1ccc(CNC(=O)c2ccccc2SCC(=O)NCC2CCCCC2)cc1	10	?	7%	-1%	41%
O=[N+]([O-])c1ccc(NS(=O)(=O)c2cccc3cccnc23)cc1	-3	-4%	-6%	0%	5%[1.91 µM]
O=C(Nc1nnc(-c2ccco2)o1)C1CCCCC1	8	29%	?	0%	?
CCN(CC)S(=O)(=O)c1cccc(C(=O)NCC2(N3CCOCC3)CCCCC2)c1	-1	-17%	.	0%	.
Cc1ccnc(NC(=O)CNC(=O)Cc2cccc3ccccc23)c1	.	?	.	0%	.
Cc1ccc(O)c(N)c1	9	?	?	-1%	?
NC1=NN=C(N2N=C(c3ccc(Br)cc3)CC2(O)C(F)(F)F)n2ncnc2C1 (stereo not given)	7	-8%	18µM*	0%	?
COc1ccc(CCNC(=O)C(=O)NCC2OCCN2S(=O)(=O)c2ccc3c(c2)OCCO3)cc1OC (stereo not given)	27	12µM*	-5%	0%	2%
CCOC(=O)C1=C(C)N(CCCC(=O)O)C(=O)NC1c1ccc(Cl)cc1 (stereo not given)	4	-14%	8%	-1%	12%
